From PubChem BioAssay (NCATS)
Inconclusive results are not listed. Activity calls are given as the source filed them. Unless noted, the call rests on the fitted dose curve; in most records, active means well fitted curve in the direction sought with a large enough effect; inconclusive means small, poorly fitted or top-dose-only effect, or another doubt; inactive means no such curve, though single readings can be large; an effect the other way counts as inactive or inconclusive.

Legend:
[1] = target: Arylsulfatase A (Homo sapiens) (UniProt P15289); experiment: qHTS screen for enhancers of Arylsulfatase A (ASA1): LOPAC Validation Assay (AID 720538); further: potency means the concentration at half of the fitted maximal effect
Arylsulfatase A (Homo sapiens), sequence (P15289 whole entry, looked up): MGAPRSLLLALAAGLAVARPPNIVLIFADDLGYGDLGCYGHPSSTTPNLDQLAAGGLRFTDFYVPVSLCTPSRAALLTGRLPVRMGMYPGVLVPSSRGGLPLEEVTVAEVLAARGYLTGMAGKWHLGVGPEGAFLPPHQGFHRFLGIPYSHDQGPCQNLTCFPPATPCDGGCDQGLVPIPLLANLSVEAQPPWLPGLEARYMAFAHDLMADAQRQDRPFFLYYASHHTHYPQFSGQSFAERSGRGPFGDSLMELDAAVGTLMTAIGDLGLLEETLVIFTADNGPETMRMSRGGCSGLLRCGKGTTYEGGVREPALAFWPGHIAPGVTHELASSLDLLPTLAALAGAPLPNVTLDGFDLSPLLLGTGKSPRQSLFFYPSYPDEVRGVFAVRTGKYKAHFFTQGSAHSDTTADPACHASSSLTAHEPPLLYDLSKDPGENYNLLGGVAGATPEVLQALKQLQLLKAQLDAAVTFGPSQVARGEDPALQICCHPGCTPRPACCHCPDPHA
Summary of the method: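 Enhancer assay in patient-derived MLD fibroblasts carrying ASA-I179S: 48 h compound exposure at 37 C, then 14 h room-temperature pNCS turnover (0.5 mM final) in lysis buffer. Read by fluorescence at 525/598 nm after NaOH stop.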

[2] = qHTS for compounds that reverse cellular toxicity of Amyloid beta (A-beta) peptide in yeast: LOPAC Validation Assay (AID 720559);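 further: plate controls were DMSO for no effect and equimolar ferric chloride plus clioquinol rescue for full effect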
Summary of the method: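 Rescue of A-beta toxicity was scored as yeast growth by 600 nm absorbance after 48 hr at 30 C with compound. Normalization used DMSO (negative) and equimolar ferric chloride plus clioquinol (positive).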

[3] = qHTS for Activators of Parkin Expression: LOPAC Validation Assay (NLuc Reporter) (AID 720572;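 further: 0% = DMSO and 100% = positive control compound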)
Summary of the method: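 Neuronal line stably carrying a FLuc/NLuc coincidence reporter under the Parkin promoter, seeded 24 h, then dosed in 7-point series for 24 h at 37 C. NLuc luminescence read after FLuc; normalized to DMSO and positive control (100%).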

[4] = target: T1, Hexokinase-4 (Homo sapiens) + Glucokinase regulatory protein (Homo sapiens) (UniProt P35557+Q14397); experiment: qHTS assay for inhibitors of recombinant human GCK-GKRP interaction: Diaphorase-coupled assay (AID 743205)
T1 sequence (P35557 whole entry, looked up): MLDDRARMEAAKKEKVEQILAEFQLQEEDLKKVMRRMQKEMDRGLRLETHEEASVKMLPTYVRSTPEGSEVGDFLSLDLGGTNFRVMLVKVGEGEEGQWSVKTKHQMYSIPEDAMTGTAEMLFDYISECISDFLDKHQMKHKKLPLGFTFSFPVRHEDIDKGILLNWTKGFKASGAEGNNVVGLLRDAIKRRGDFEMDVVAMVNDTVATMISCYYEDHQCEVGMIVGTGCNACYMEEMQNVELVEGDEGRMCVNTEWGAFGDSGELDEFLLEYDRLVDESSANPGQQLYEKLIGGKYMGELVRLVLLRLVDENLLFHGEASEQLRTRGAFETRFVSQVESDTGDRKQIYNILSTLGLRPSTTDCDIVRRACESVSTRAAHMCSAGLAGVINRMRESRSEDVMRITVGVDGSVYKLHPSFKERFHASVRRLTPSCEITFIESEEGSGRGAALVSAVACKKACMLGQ
T1 sequence (Q14397 whole entry, looked up): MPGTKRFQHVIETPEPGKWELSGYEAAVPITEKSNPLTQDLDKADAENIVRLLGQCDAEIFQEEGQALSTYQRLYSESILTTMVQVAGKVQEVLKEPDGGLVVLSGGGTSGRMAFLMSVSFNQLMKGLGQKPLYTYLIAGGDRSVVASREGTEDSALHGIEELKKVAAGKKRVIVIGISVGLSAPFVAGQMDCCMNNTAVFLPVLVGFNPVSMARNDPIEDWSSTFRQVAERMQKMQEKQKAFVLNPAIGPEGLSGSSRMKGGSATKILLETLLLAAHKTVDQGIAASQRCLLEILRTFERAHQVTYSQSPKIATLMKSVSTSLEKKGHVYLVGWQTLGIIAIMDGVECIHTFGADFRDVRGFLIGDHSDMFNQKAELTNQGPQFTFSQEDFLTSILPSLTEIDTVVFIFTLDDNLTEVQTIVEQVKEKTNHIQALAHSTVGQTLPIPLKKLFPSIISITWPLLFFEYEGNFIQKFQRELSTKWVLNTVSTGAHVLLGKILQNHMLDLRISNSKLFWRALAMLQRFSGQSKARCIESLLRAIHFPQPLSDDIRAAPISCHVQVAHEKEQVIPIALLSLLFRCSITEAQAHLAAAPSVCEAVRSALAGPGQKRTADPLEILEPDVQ
Summary of the method: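 A kinetic fluorescence read (Ex 525/Em 590 nm, every minute for 30 minutes) tracked resorufin from a G6PDH-diaphorase coupled GCK reaction. It contained 10 nM GST-GCK, 10 nM FLAG-GKRP, 5 mM glucose, 0.4 mM ATP in Hepes pH 7.6. Normalized to with/without-enzyme DMSO controls.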

[5] = target: T1, Hexokinase-4 (Homo sapiens) + Glucokinase regulatory protein (Homo sapiens); experiment: qHTS assay for inhibitors of recombinant human GCK-GKRP interaction: ADP-Glo assay (AID 743206);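 further: plate controls were DMSO plus enzyme for no effect and no enzyme for full effect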
Summary of the method: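 GST-GCK and FLAG-GKRP (15 nM each in the dispensed mix, with 2 uM S6P) react with 0.4 mM ATP and 5 mM glucose (final) in Hepes pH 7.6 for 60 min at room temperature. ADP is measured by ADP-Glo luminescence.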

[6] = target: Peroxisome proliferator-activated receptor alpha (Homo sapiens) (UniProt Q07869); experiment: qHTS assay for small molecule agonists of the peroxisome proliferator-activated receptor alpha (PPARalpha) signaling pathway (AID 651778); details: PathHunter PPARalpha complementation, chemiluminescence, 6 h; max response: stronger effect = higher value; further: % of control where 0% means no effect
Peroxisome proliferator-activated receptor alpha (Homo sapiens), sequence (Q07869 whole entry, looked up): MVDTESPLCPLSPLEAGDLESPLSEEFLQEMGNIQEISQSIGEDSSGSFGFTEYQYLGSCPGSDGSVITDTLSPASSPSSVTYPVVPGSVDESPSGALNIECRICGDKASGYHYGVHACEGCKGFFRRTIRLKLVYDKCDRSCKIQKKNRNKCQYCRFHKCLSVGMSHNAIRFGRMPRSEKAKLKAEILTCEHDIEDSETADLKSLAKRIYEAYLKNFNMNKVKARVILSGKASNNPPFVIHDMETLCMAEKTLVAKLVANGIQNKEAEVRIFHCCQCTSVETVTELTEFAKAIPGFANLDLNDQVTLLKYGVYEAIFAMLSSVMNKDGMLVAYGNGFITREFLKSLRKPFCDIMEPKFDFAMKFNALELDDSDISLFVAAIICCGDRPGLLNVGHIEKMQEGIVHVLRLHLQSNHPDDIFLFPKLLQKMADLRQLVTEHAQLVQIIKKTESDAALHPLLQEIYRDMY
Summary of the method: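 Cells plated at 2,000/well and held overnight at 37 C, 5% CO2, then compound added by pin tool for 6 hr; after PathHunter detection reagent and 60 min at room temperature, chemiluminescence from enzyme complementation was read.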

[7] = qHTS assay for small molecule agonists of the antioxidant response element (ARE) signaling pathway measured by Nrf2-dependant transcriptional activity (AID 720636; active means well fitted curve in the direction sought with a large enough effect in the repeat runs; an effect the other way counts as inactive or inconclusive;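 further: HepG2 cells with an ARE-driven luciferase reporter; % of control where 0% means no effect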)
Summary of the method: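 Attachment 6 hr at 37 C, then compound versus DMSO vehicle for 16 hr in ARE-luc HepG2 cells (1% dialyzed FBS); luminescence recorded 30 min after ONE-Glo addition at room temperature.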

[8] = qHTS assay for small molecule agonists of the antioxidant response element (ARE) signaling pathway measured by Nrf2-dependant transcriptional activity - cell viability counter screen (AID 720653; active means well fitted curve in the direction sought with a large enough effect in the repeat runs; an effect the other way counts as inactive or inconclusive; further: on the % scale 0 is the no-effect control and ±100 the full control effect); details: ARE-bla HepG2 viability, CellTiter-Glo ATP luminescence, 16 h; max response: stronger effect = lower value
Summary of the method: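 ARE-bla HepG2 cells (2,000/well) rested 5 hrs at 37C/5% CO2, then exposed to compounds in DMSO for 16 hrs. Viability was read in the same wells as intracellular ATP by luminescence, 30 min at room temperature after reagent addition.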

[9] = target: Tyrosine-protein kinase Yes (Homo sapiens) (UniProt P07947); experiment: qHTS for small molecule inhibitors of Yes1 kinase: Primary Screen (AID 686947); further: potency means the concentration at half of the fitted maximal effect; nearly all actives have a fitted effect of over 60% in size
Tyrosine-protein kinase Yes (Homo sapiens), sequence (P07947 whole entry, looked up): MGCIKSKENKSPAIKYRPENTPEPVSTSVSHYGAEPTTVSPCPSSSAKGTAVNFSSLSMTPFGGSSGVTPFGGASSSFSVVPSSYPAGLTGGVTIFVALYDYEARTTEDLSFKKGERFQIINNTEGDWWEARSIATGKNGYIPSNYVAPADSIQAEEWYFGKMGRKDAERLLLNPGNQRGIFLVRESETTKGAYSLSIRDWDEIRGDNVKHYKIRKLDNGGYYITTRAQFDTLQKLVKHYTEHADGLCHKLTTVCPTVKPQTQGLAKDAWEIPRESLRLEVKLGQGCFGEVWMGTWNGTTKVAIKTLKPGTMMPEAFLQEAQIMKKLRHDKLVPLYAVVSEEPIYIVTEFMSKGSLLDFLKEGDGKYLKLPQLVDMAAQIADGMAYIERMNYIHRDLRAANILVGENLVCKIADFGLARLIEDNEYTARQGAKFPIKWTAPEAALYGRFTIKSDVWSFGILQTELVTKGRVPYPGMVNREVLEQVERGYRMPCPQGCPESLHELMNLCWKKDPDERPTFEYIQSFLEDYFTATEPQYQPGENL
Summary of the method: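 Yes1 (4 nM) preincubated 20 min with compound, then 60 min room-temperature reaction with 0.1 mM ATP and 0.3 mg/mL poly(E4Y) in pH 7.5 Tris, 10 mM MgCl2. ADP measured by ADP-Glo luminescence, normalised to enzyme/no-enzyme controls.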

[10] = qHTS assay for environmental chemicals that activate the Aryl hydrocarbon Receptor (AhR) signaling pathway (AID 651777); details: 1A2-DRE human hepatoma cells, luciferase, 24 h; activation: stronger effect = higher value; further: % of control where 0% means no effect; nearly all actives have a fitted effect of over 15% in size
Summary of the method: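 Concentration–response screening used 1,200 1A2-DRE cells per well, 24 hr compound exposure (37 C, 5% CO2), and One-Glo luminescence as the AhR-driven CYP1A2 reporter signal.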

[11] = qHTS assay for small molecule activators of the nuclear factor-kappa B (NF-kB) signaling pathway (AID 651749; active means well fitted activation curve with a large enough effect in the signal ratio; the % refers to the signal ratio; further: series mostly up to about 77 µM; % of control where 0% means no effect); details: NF-kB-bla ME-180 cells, beta-lactamase FRET ratio, 16 h; stronger effect = higher value
Summary of the method: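 Screening used 2,000 ME-180 reporter cells per well exposed to pinned compound (23 nL) or DMSO; after 16 hr at 37C, beta-lactamase expression under NF-kB control was assessed through FRET.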

Cc1cccc(C)c1NC(=O)CN1CCCC1=O
inactive: Potency [1] | outcome [2] | outcome [3] | outcome [4] | outcome [5]

CC(CCc1ccccc1)NC(C)C(O)c1ccc(O)cc1 (stereo unspecified)
inactive: Potency [1] | outcome [2] | outcome [3] | outcome [4] | outcome [5]

COc1ccc(Cc2nccc3cc(OC)c(OC)cc23)cc1OC
inactive: Potency [1] | outcome [4]

Clc1ccc(COC(Cn2ccnc2)c2ccc(Cl)cc2Cl)cc1 (stereo unspecified)
inactive: max response [6] -5.88% | Potency [7] | max response [8] -7.45%

CCCN1CCC[C@@H]2Cc3nc(N)ncc3C[C@H]21
inactive: Potency [1] | outcome [2] | outcome [3] | outcome [4] | outcome [5]

N#CC(C#N)=Cc1ccc(O)c(O)c1
inactive: Potency [1] | outcome [2] | outcome [4] | outcome [5]

CC(=O)[C@H]1CC[C@H]2[C@@H]3CC[C@H]4C[C@H](O)CC[C@]4(C)[C@H]3C(=O)C[C@]12C
inactive: Potency [1] | outcome [2] | outcome [3] | outcome [4] | outcome [5]

CNCCC(Oc1ccc(C(F)(F)F)cc1)c1ccccc1 (stereo unspecified)
inactive: Potency [1]

Cc1cc2c(C(C)C)c(O)c(O)c(C=O)c2c(O)c1-c1c(C)cc2c(C(C)C)c(O)c(O)c(C=O)c2c1O
active: Potency [9] 30.7 µM | Potency [1] 19 µM
inactive: Potency [7]

O=c1[nH]c2ccccc2n1CCCN1CCC(n2c(=O)[nH]c3cc(Cl)ccc32)CC1
inactive: Potency [1] | outcome [2] | outcome [3] | outcome [4] | outcome [5]

Cc1cccc(C)c1NC1=NCCCS1
inactive: outcome [2] | outcome [3] | outcome [4] | outcome [5]

C[C@@H]1O[C@@H](O[C@H]2C[C@@H](O)[C@]3(CO)[C@H]4[C@H](O)C[C@]5(C)[C@@H](C6=CC(=O)OC6)CC[C@]5(O)[C@@H]4CC[C@]3(O)C2)[C@H](O)[C@H](O)[C@H]1O
inactive: activation [10] 6.71% | max response [6] -0.456% | Potency [1] | outcome [2] | outcome [3] | Potency [7] | outcome [4] | outcome [5]

CN(C)CCC=C1c2ccccc2CCc2ccccc21
inactive: Potency [7] | max response [8] -15%

CC(C)=CCOc1c2occc2cc2ccc(=O)oc12
inactive: Potency [1] | outcome [2] | outcome [3] | outcome [4] | outcome [5]

c1ccc(C2CC2)c(OCC2=NCCN2)c1
inactive: Potency [1] | outcome [2] | outcome [3] | outcome [4] | outcome [5]

COc1ccccc1N1CCNCC1
inactive: Potency [1] | outcome [2] | outcome [3] | outcome [4] | outcome [5]

O=C1NCN(c2ccccc2)C12CCN(CC1COc3ccccc3O1)CC2 (stereo unspecified)
inactive: outcome [2] | outcome [3] | outcome [4] | outcome [5]
active: Potency [1] 3.01 µM

NCC(CC(=O)O)c1ccc(Cl)cc1 (stereo unspecified)
inactive: Potency [1] | outcome [2] | outcome [3] | outcome [4] | outcome [5]

C=C(C)[C@H]1Cc2c(ccc3c2O[C@@H]2COc4cc(OC)c(OC)cc4[C@@H]2C3=O)O1
inactive: activation [11] 7.78% | activation [10] 3.42% | max response [6] 7.18% | Potency [1] | outcome [2] | outcome [3] | Potency [7] | outcome [4] | outcome [5]

CC[C@@H](CO)NC(=O)[C@@H]1C=C2c3cccc4[nH]cc(c34)C[C@H]2N(C)C1
inactive: Potency [1] | outcome [2] | outcome [3] | outcome [4] | outcome [5]

CN1C[C@H](CNC(=O)OCc2ccccc2)C[C@@H]2c3cccc4c3c(cn4C)C[C@H]21
inactive: Potency [1] | outcome [2] | outcome [3] | outcome [4] | outcome [5]

COc1ccc(C(CN(C)C)C2(O)CCCCC2)cc1 (stereo unspecified)
inactive: outcome [2] | outcome [3] | outcome [4] | outcome [5]

O=c1c(O)c(-c2ccc(O)c(O)c2)oc2cc(O)cc(O)c12
active: Potency [9] 15.4 µM
